SMILES strings stand for the structures. Screen size: about 2,400 compounds; about 750 (31%) were called active. Some of the results follow. Values without a mark were called inactive.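 The calls were made as follows: active = median signal gain over dofetilide-blocked control wells reaching their mean plus 3 SD, so readout 1 at least 0; inactive = the rest.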

The target of this assay is Voltage-gated inwardly rectifying potassium channel KCNH2 (Homo sapiens) (UniProt Q12809). As to the kind of experiment: modulators restoring hERG flux under dofetilide – cell-based, thallium flux, duplicate retest, dofetilide IC70, confirmation (AID 1835). Conditions: hERG cell line, FluxOR thallium flux, dofetilide-blocked; at 10 µM; active compounds read high.
Voltage-gated inwardly rectifying potassium channel KCNH2 (Homo sapiens), sequence (Q12809 whole entry, looked up): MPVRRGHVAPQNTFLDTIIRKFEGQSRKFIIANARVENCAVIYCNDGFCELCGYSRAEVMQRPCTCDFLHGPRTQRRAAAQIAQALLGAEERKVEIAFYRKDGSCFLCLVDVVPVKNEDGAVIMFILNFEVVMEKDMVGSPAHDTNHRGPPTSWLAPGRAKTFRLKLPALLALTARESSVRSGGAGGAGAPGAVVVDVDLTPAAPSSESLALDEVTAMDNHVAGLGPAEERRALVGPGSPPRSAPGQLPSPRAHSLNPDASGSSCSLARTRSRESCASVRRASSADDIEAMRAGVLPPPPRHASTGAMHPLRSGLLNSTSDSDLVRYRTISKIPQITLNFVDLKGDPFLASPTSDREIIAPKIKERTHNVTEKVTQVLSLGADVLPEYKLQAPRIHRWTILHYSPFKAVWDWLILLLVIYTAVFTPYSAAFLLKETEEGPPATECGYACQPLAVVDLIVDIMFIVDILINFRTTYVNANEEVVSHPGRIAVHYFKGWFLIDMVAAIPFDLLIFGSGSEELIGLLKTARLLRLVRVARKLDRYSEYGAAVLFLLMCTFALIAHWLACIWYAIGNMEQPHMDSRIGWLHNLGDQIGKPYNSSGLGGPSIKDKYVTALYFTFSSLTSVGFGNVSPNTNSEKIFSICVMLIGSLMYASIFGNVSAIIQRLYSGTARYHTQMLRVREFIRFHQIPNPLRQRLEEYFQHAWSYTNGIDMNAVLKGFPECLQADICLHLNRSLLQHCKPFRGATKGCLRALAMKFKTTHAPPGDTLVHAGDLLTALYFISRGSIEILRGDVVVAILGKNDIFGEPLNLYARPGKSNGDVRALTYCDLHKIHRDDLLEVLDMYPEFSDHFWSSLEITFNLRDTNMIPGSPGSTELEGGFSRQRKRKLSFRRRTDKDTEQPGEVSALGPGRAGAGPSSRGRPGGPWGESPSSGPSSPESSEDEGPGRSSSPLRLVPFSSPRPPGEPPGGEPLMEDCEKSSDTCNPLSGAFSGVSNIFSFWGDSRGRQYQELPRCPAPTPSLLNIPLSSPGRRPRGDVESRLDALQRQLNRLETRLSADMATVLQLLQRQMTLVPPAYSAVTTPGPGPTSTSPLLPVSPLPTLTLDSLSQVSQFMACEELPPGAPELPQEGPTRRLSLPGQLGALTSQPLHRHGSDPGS
On to `COc1ccc(-c2csc(NC(=S)NC(=O)c3ccc4ccccc4c3)n2)cc1OC`, for which the activity increase over dofetilide control, less the hit threshold was -9%.

As to `O=C(CSc1nnc(NC(=O)c2ccc(S(=O)(=O)N3CCOCC3)cc2)s1)Nc1ccccc1C(F)(F)F`, the activity increase over dofetilide control, less the hit threshold was -13%.

For the compound `COc1cccc(C(=O)NC(=S)Nn2cnnc2)c1OC`, the activity increase over dofetilide control, less the hit threshold is -14%.

Regarding `Cc1ccc(N=Cc2cc(Br)cc(Cl)c2O)cc1`, the activity increase over dofetilide control, less the hit threshold is -10%.

As to `CCOc1ccccc1Nc1nc(-c2sc(C)nc2C)cs1`, the activity increase over dofetilide control, less the hit threshold is -9%.

As to `COc1cccc(/C=N/n2c(SC)nnc2-c2ccccc2)c1O`, the activity increase over dofetilide control, less the hit threshold was -2%.

On to `CCCCCCc1cc2cc(-c3nnc(-c4ccccc4)o3)c(=O)oc2cc1O`, for which the activity increase over dofetilide control, less the hit threshold is -13%.

`C/C(=N\NC(=S)Nc1cccc(C)c1)c1ccco1`: the activity increase over dofetilide control, less the hit threshold is -26%.

Consider `CCn1c(O)c(N=NC(=O)CNC(=O)c2ccccc2F)c2ccccc21`, for which the activity increase over dofetilide control, less the hit threshold was -7%.

Regarding `O=C(COC(=O)C1C2CC3OC(=O)C1C3C2)Nc1ccc(Cl)cc1` (stereo unspecified), the activity increase over dofetilide control, less the hit threshold was -17%.

As for `COC(=O)Sc1nnc(-c2ccc(Br)cc2)o1`, the activity increase over dofetilide control, less the hit threshold was -2%.

As for `COc1ccc(NC(=O)C2CCN(S(=O)(=O)c3cn(C)nc3C)CC2)cc1`, the activity increase over dofetilide control, less the hit threshold was -12%.

Regarding `CCc1cc2cc(C)cc(C)c2[nH]c1=S`, the activity increase over dofetilide control, less the hit threshold is 14% (active).

On to `COc1ccc(-c2nc(-c3ccccn3)ncc2S(C)(=O)=O)cc1`, for which the activity increase over dofetilide control, less the hit threshold is -15%.

For the compound `Cc1onc(-c2ccccc2Cl)c1C(=O)NC(=S)Nc1ccc(C(C)C)cc1`, the activity increase over dofetilide control, less the hit threshold is -20%.

Regarding `O=C(CSc1nc(N2CCCCC2)nc(N2CCCCC2)n1)c1ccccc1`, the activity increase over dofetilide control, less the hit threshold is -16%.

Consider `CC1CN(S(=O)(=O)c2ccc(-c3nc4ccccc4s3)cc2)CC(C)O1` (stereo unspecified), for which the activity increase over dofetilide control, less the hit threshold is 7% (active).

In the case of `CCc1ccc(NC(=O)C(=O)NNC(=O)c2ccc(OC)cc2)cc1`, the activity increase over dofetilide control, less the hit threshold is 87% (active).

Take `COc1ccc(/C=C/C(=O)Nc2ccccc2C(=O)O)cc1`: the activity increase over dofetilide control, less the hit threshold was 5% (active).

For the compound `CC1CCCCC1n1c(=S)[nH]c2ccccc2c1=O` (stereo unspecified), the activity increase over dofetilide control, less the hit threshold was 1% (active).

Consider `COc1ccccc1Cn1c(=S)[nH]c2ccc(Br)cc2c1=O`, for which the activity increase over dofetilide control, less the hit threshold is 6% (active).

For `Cc1ccc2nc(NC(=S)NC(=O)c3cccs3)sc2c1`, the activity increase over dofetilide control, less the hit threshold was 10% (active).

Consider `O=[N+]([O-])c1cc(S(=O)(=O)/N=C(/c2ccccc2)N2CCOCC2)ccc1Cl`, for which the activity increase over dofetilide control, less the hit threshold was -16%.

Take `CC1(C)CC2CC(C)(CN2C(=S)NC(=O)c2ccccc2Cl)C1` (stereo unspecified): the activity increase over dofetilide control, less the hit threshold is 28% (active).

For the compound `O=C(CSc1nc(-c2ccccc2)nc2ccc(F)cc12)Nc1cccc(C(=O)O)c1`, the activity increase over dofetilide control, less the hit threshold is -23%.

Take `COc1cccc2sc(Nc3nnc(-c4ccc(F)cc4)o3)nc12`: the activity increase over dofetilide control, less the hit threshold was 83% (active).

With `Cc1ccc(NC(=S)NC(=O)c2sc3ccccc3c2Cl)c(C(=O)O)c1`, the activity increase over dofetilide control, less the hit threshold is -1%.

Consider `COc1ccc(/C=C/c2cc(=O)c3cc(Cl)ccc3o2)cc1`, for which the activity increase over dofetilide control, less the hit threshold was 56% (active).

For `CC(=O)/C=C1/C(=O)Nc2ccccc21`, the activity increase over dofetilide control, less the hit threshold was -39%.

On to `C=CCOc1ccccc1/C=c1\sc2nc(=O)c(C)nn2c1=O`, for which the activity increase over dofetilide control, less the hit threshold was -7%.

Consider `Cc1ccc(CNS(=O)(=O)c2ccc(C(F)(F)F)cc2)n1C`, for which the activity increase over dofetilide control, less the hit threshold was -18%.

As for `CC1CCC(n2c(=S)[nH]c3ccccc3c2=O)CC1` (stereo unspecified), the activity increase over dofetilide control, less the hit threshold is 22% (active).

Consider `CN(C)CCOC(=O)C1(c2ccccc2)CCCC1`, for which the activity increase over dofetilide control, less the hit threshold was -3%.

With `COc1ccc(N(CC(=O)NCc2cccnc2)S(=O)(=O)c2ccccc2[N+](=O)[O-])c(OC)c1`, the activity increase over dofetilide control, less the hit threshold was -3%.

On to `CN(CC(=O)Nc1ccc(Cl)cc1)C(=O)c1cccc(S(=O)(=O)NCc2ccccc2)c1`, for which the activity increase over dofetilide control, less the hit threshold was -18%.

Consider `O=C1C2CC=CCC2C(=O)N1c1ccc(Cc2ccncc2)cc1` (stereo unspecified), for which the activity increase over dofetilide control, less the hit threshold is 3% (active).

As for `COc1cccc(NC(=O)CSCc2n[nH]c(=O)[nH]2)c1`, the activity increase over dofetilide control, less the hit threshold was -20%.

With `CC(C)(C)Cc1nnc(NC(=O)c2ccco2)s1`, the activity increase over dofetilide control, less the hit threshold was -13%.

On to `O=C(NC(=S)Nc1nc(-c2ccc(Br)cc2)cs1)c1ccco1`, for which the activity increase over dofetilide control, less the hit threshold was 10% (active).

`CCOc1ccc(C(=O)Nc2ccccc2C(=O)O)cc1`: the activity increase over dofetilide control, less the hit threshold is 3% (active).

Turning to `S=c1nc(C2CCCCC2)n(-c2ccccc2)[nH]1`, the activity increase over dofetilide control, less the hit threshold is 24% (active).

With `CCC(=O)NC(c1cccs1)c1ccc2cccnc2c1O` (stereo unspecified), the activity increase over dofetilide control, less the hit threshold was -8%.

Turning to `CC1=NNC(=O)C1CC(=O)N/N=C/C=C/c1ccccc1` (stereo unspecified), the activity increase over dofetilide control, less the hit threshold was -18%.

Take `O=C(OCc1ccccc1)/C(=C/c1cccc([N+](=O)[O-])c1)NC(=O)c1ccco1`: the activity increase over dofetilide control, less the hit threshold is -5%.

Turning to `CCCOc1ccc(OC(=O)c2ccc(Br)o2)cc1`, the activity increase over dofetilide control, less the hit threshold is 14% (active).

As to `Nc1cc(N)nc(SCc2cc(=O)oc3cc4c(cc23)CCC4)n1`, the activity increase over dofetilide control, less the hit threshold was -35%.

In the case of `CCOC(=O)c1c(CC(C)C)csc1NC(=O)c1ccccc1C(=O)O`, the activity increase over dofetilide control, less the hit threshold is -13%.

As to `COc1ccc(NC(=O)CC23CC4CC(CC(C4)C2)C3)cn1`, the activity increase over dofetilide control, less the hit threshold is -17%.

Turning to `Cc1ccc2c(c1)C1CN(C)CCC1N2C(=S)NC(=O)c1ccc(Br)cc1` (stereo unspecified), the activity increase over dofetilide control, less the hit threshold was -26%.

Consider `O=c1cc(-c2ccccc2)nc2c(-c3ccccc3)c(C(F)(F)F)[nH]n12`, for which the activity increase over dofetilide control, less the hit threshold was 56% (active).

For the compound `C=CCN(c1ccc(Cl)cc1)S(=O)(=O)c1cccc(C(=O)O)c1`, the activity increase over dofetilide control, less the hit threshold was 6% (active).

As for `Oc1ccc(N=Nc2ccc3c(c2)OCCO3)c2ncccc12`, the activity increase over dofetilide control, less the hit threshold is -4%.

As for `COc1cccc2cc(-c3nc4ccccc4[nH]3)c(=O)oc12`, the activity increase over dofetilide control, less the hit threshold is -24%.

As to `O=c1c2cc(Br)ccc2nc(-c2ccc(Cl)cc2)n1O`, the activity increase over dofetilide control, less the hit threshold is 101% (active).

As for `Cc1ccc(Cl)cc1NC(=S)N/N=C/c1cccc2ccccc12`, the activity increase over dofetilide control, less the hit threshold is -11%.

As for `Nc1ccc(Cl)c(NC(=O)c2cccs2)c1`, the activity increase over dofetilide control, less the hit threshold is -11%.

For `Cc1cnc(C(=O)Nc2nccs2)cn1`, the activity increase over dofetilide control, less the hit threshold was -22%.

Turning to `CN(C)NC(=O)C(NC(=O)c1ccc(N)cc1)C12CC3CC(CC(C3)C1)C2` (stereo unspecified), the activity increase over dofetilide control, less the hit threshold is -10%.

Take `CC1CCN(C(=S)NC(=O)c2cccs2)CC1`: the activity increase over dofetilide control, less the hit threshold was 10% (active).

With `CNc1nc(N)nc(OC(C(F)(F)F)C(F)(F)F)n1`, the activity increase over dofetilide control, less the hit threshold is -24%.

As for `Clc1ccc(Cc2ccccc2)nn1`, the activity increase over dofetilide control, less the hit threshold is -10%.

As to `COc1cc(OC)cc(C(=O)NC(=S)N2CCCCCC2)c1`, the activity increase over dofetilide control, less the hit threshold is -12%.

Take `Cc1ccc(CN2CCN(/N=C/c3ccc(O)c(O)c3)CC2)cc1`: the activity increase over dofetilide control, less the hit threshold was 7% (active).

As for `CC(C)(C)OC(=O)N1CCC2(CC1)Oc1ccc(Cl)cc1C(=O)C21CC(c2ccc(Cl)cc2)=NO1` (stereo unspecified), the activity increase over dofetilide control, less the hit threshold is -19%.

For the compound `CCc1nnc(NC(=O)CSc2nc(-c3ccccc3)cc(-c3ccc(OC)cc3)c2C#N)s1`, the activity increase over dofetilide control, less the hit threshold is 11% (active).

Take `Cc1cc(NC(=O)Cn2c(=O)n(Cc3ccccc3)c(=O)c3ccccc32)no1`: the activity increase over dofetilide control, less the hit threshold was -7%.

For `COc1cc(NC(=O)c2cc(-c3cccnc3)nc3ccc(C)cc23)c(OC)cc1Cl`, the activity increase over dofetilide control, less the hit threshold is -17%.

Turning to `Clc1ccc(Nc2nc3cccnc3s2)cc1`, the activity increase over dofetilide control, less the hit threshold is -18%.

With `O=C(NC(=S)Nc1ccccc1N1CCCC1)c1ccccc1Br`, the activity increase over dofetilide control, less the hit threshold was -2%.

As to `CC1CCc2sc(-c3n[nH]c(=S)o3)cc2C1` (stereo unspecified), the activity increase over dofetilide control, less the hit threshold was 9% (active).

Regarding `CCOc1ccc2nc(N3C(=O)/C(=C/c4ccc(Cl)cc4)NC3=S)sc2c1`, the activity increase over dofetilide control, less the hit threshold is 22% (active).

The record behind these values is PubChem BioAssay AID1835 (Johns Hopkins Ion Channel Center, 2009).
